SW480 rerep = DNA re-replication induction in SW480 cells | hit rate 1.8% among 340,000 | SW480 DNA re-replication, Hoechst DNA content imaging, 48 h | Potency, µM (titrated, usually from 46.1 µM), inactives show at the highest dose re-replication activation, actives largely listed as activators | AID 624297; also: potency is read from the fitted curve at half-maximal effect; % of control where 0% means no effect; nearly all actives have a fitted effect of over 55% in size
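250 cells/well; 23 nL cpd via pin tool; 48 hr, 37 C, 5% CO2; Hoechst 40 min; imager read of total nuclear intensity, ex 405/em 500-530 nm.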
TDP1 cell CPT = growth inhibition of DT40 Tdp1-/-;hTDP1 cells with camptothecin (screen for TDP1 inhibitors) | chicken DT40 Tdp1-/-;hTDP1 cells + 20 nM CPT, ATP luminescence, 48 h | Potency, µM (titrated, usually from 46.2 µM), for inactives: at the top dose activity change, negative = growth inhibition, most hits filed as inhibitors | hit rate 12% among 420,000 | AID 686979; also: potency is read from the fitted curve at half-maximal effect; % is scaled to controls: 0 for no effect and ±100 for the full control effect; nearly all actives have a fitted effect of over 55% in size
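Chicken DT40 Tdp1-/- cells complemented with human TDP1, 400 cells/well, exposed to compounds plus 20 nM camptothecin for at least 48 h at 37 C; viability read as ATP content by CellTiter-Glo luminescence.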
IL1B secr inh = inflammasome signaling inhibition, IL-1 beta readout; activity change, % at 57.5 µM; hit rate 4.7% among 360,000; AID 743279; THP-1 LPS/ATP IL-1B secretion, AlphaLISA, 16 h; active compounds read low; in the data active = activity change below about -50%; inconclusive = mostly about -30% to -49%; also: % is scaled to controls: 0 for no effect and ±100 for the full control effect
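THP-1 cells pretreated 1 hr with compounds (up to 57.5 uM final), then stimulated with LPS (250 ng/mL final) plus ATP (1.25 mM final); secreted IL-1B measured by AlphaLISA after 16 hr, decreased signal indicating inhibition.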
MCF10A rerep = inducers of DNA re-replication in MCF 10A breast cells; hit rate 2.9% among 350,000; MCF 10A DNA re-replication, Hoechst nuclear intensity, 48 h; Potency, µM (titrated, usually from 46.1 µM), for the others: at the highest dose activity, positive = re-replication, hits mostly activators; also: potency is read from the fitted curve at half-maximal effect; % of control where 0% means no effect; nearly all actives have a fitted effect of over 50% in size
Chronic BCR inh = blocks chronic active B-cell receptor signaling; ABC-DLBCL IkBa-CBG/CBR reporter, luminescence ratio, 4 h; Potency, µM (top dose mostly 46.1 µM), for inactives: top-dose activity change, negative = inhibition, most hits filed as inhibitors; hit rate 0.05% among 340,000; AID 493014; active = well fitted inhibition curve with a large enough effect in the signal ratio, with a control signal flat, not every such curve was filed as active; inconclusive = small, poorly fitted or top-dose-only effect, or effect the other way, or a change in a side signal; the % refers to the signal ratio;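 also: potency is read from the fitted curve at half-maximal effect; plate controls were basal doxycycline-induced cells for no effect and cells given 10 µM MG132 for full effect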
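Concentration-response series (up to 46 uM) were applied to TMD8 dual-reporter cells for 4 h at 37C with doxycycline. Green/red ratio, after filter-overlap correction, defined %Activity; red signal alone was normalised to basal cells and zero luminescence.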
DT40 TDP1 no CPT = qHTS for Inhibitors of human tyrosyl-DNA phosphodiesterase 1 (TDP1): qHTS in cells in absence of CPT; DT40 Tdp1-/- hTDP1 cells, no CPT, ATP luminescence, 48 h; Potency, µM (doses to about 46.2 µM), for the others: at the top dose activity change, negative = growth inhibition, most hits filed as inhibitors; hit rate 15% among 420,000; also: potency is read from the fitted curve at half-maximal effect; % is scaled to controls: 0 for no effect and ±100 for the full control effect; nearly all actives have a fitted effect of over 55% in size
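Camptothecin absent (DMSO only). Human TDP1-complemented DT40 knockout cells, 400 cells/well, 37 °C for minimum 48 hr; ATP measured via CellTiter-Glo, 30 min dark incubation, luminescence.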
* marks the source's active call; other numbers are inactive results; ? = inconclusive; · = no result given; [ ] = remark or other dose. A selection: hits, their analogues and other compounds. The true share with any hit is near 19%. Unless noted, calls follow the shape of the dose curve; as a rule, active = well fitted curve in the direction sought with a large enough effect; inconclusive = small, poorly fitted or top-dose-only effect, or another doubt; inactive = no such curve, though single readings can be large; an effect the other way counts as inactive or inconclusive.

SMILES	SW480 rerep	TDP1 cell CPT	IL1B secr inh	MCF10A rerep	Chronic BCR inh	DT40 TDP1 no CPT
Cc1ccc(S(=O)(=O)N(C)C[C@@H]2OCc3ccccc3-c3c(n(C)c4ccccc34)C(=O)N([C@H](C)CO)C[C@@H]2C)cc1	·	23µM*	-28	·	·	?
Cn1ccsc1=NC(=O)c1ccc(S(C)(=O)=O)c([N+](=O)[O-])c1	16µM*	4.6µM*	-110*	15µM*	?	4.6µM*
CCC(=Nc1ccc(OC)cc1OC)c1c(O)n(C2CCCCC2)c(=O)[nH]c1=O	17%	?	-2	?	?	?
O=C(Cc1n[nH]c(=O)c2ccccc12)OCc1c(Cl)cccc1Cl	-119%	?	12	?	11%	?
O=c1oc2cc(Br)ccc2n1Cc1ccccc1	?	31%	0	?	?	-23%
Cc1c2cnn(CC(=O)N3CCC4(CC3)OCCO4)c(=O)c2c(C)n1Cc1ccccc1	-2%	-7%	2	-3%	-8%	?
CCCC(=O)Nc1ccc(N2CCN(CC)CC2)c(Cl)c1	5%	3%	15	-10%	-4%	?
Nc1cccc2c1C(=O)N(C(=O)/C=C/c1ccc(F)cc1)C2=O	?	16µM*	-78*	?	?	23µM*
COc1ccc(-n2c(/C=C3/C(=O)Nc4ccccc43)nc3ccccc3c2=O)cc1	-7%	-25%	-12	1%	-9%	?
C[C@@H]1O[C@@H](O[C@H]2CC[C@]3(C=O)C4CC[C@]5(C)[C@@H](C6=CC(=O)OC6)CC[C@]5(O)[C@@H]4CC[C@]3(O)C2)[C@H](O)[C@H](O)[C@H]1O (some centres not stated)	·	0.37µM*	·	·	·	0.33µM*
CCOC(=O)c1c(C)[nH]c(C)c1S(=O)(=O)NCC(=O)N1CCN(c2cc(Cl)ccc2C)CC1	·	23µM*	·	·	·	18µM*
COc1ccc(N2C(=O)/C(=C/c3ccc(C)o3)C(=O)NC2=S)cc1	-6%	15µM*	18	1%	-1%	?
Oc1ccc2c3c1O[C@H]1c4[nH]c5ccccc5c4C[C@@]4(O)C(C2)N(CC2CC2)CC[C@]314	·	·	·	·	5%	·
CC(=O)OC1=CC[C@H]2[C@@H]3CC[C@H]4C[C@H](OC(C)=O)[C@@H](OC(C)=O)C[C@]4(C)[C@H]3CC[C@]12C	-2%	15µM*	4	2%	-8%	12µM*
COc1ccc(NC(=O)CSc2nc(-c3cccs3)cc(C(F)(F)F)n2)cc1Cl	·	16µM*	·	·	·	23µM*
COc1ccc(Nc2c(-c3cc(Br)ccc3O)nc3ncccn23)cc1OC	·	18µM*	·	·	·	23µM*
COc1ccc(C(=O)/C=C/c2ccc(O)cc2)cc1	16%	-22%	-57*	16%	?	?
CSCCC(NS(=O)(=O)c1ccc2c(c1)oc(=O)n2C)C(=O)NCc1ccc(Cl)cc1 (configuration not stated)	·	-10%	·	·	?	-6%
Cc1cccc(OCC(O)CN2CC2)c1 (configuration not stated)	·	3.7µM*	?	·	·	6.5µM*
CCOP(=O)(OCC)c1nc(-c2ccccc2)oc1NCc1ccccc1	4%	?	-25	7%	-4%	?
Cc1c(C(=O)OC2CCCCC2)[nH]c2c1C(=O)CC(c1ccccc1)C2 (configuration not stated)	·	4.6µM*	·	·	·	2.1µM*
CS(=O)(=O)CCN1CC2CCCC(C2)C1	-2%	9%	-8	1%	·	-4%
c1ccc(C(OCCN2CCN(c3ncccn3)CC2)c2ccccc2)cc1	1%	?	-76*	?	·	?
COc1ccccc1CC(=O)Nc1ccc2c(c1)OC1(CCCC1)O2	?	?	-74*	0%	-11%	?
CC(=O)N1CC(=O)Nc2ccc(Cl)cc2C1c1ccccc1 (configuration not stated)	0%	12%	21	9%	0%	-10%
SMILES	SW480 rerep	TDP1 cell CPT	IL1B secr inh	MCF10A rerep	Chronic BCR inh	DT40 TDP1 no CPT
Cc1nc2ccccc2c(=O)n1-c1ccc(Br)cc1[N+](=O)[O-]	?	?	11	2%	?	?
Cc1ccc2nc(N3CCN(C)CC3)[nH]c2c1	2%	-18%	-1	3%	?	1%
COc1ccc(OC)c(CC(C)N)c1 (configuration not stated)	·	-19%[92.5 µM]	·	·	·	-16%[92.5 µM]
N=C1c2ccccc2CN1NC(=O)c1ccc(Br)o1	-20%	0%	5	0%	-7%	-5%
CN(C)c1cccc2c(C#N)ccc(N(C)C)c12	-21%	-1%	9	?	2%	-20%
C/C(=N\N1CCCCCC1)c1c(O)n(-c2ccc(Cl)cc2)c(=O)[nH]c1=O	-7%	?	15	10%	-4%	21µM*
CN1CCC2(CC1)c1ccccc1-c1ccccc12	-2%	?	-67*	13%	·	15µM*
O=C1NC(=O)C(=Cc2cn(CCOc3ccc4c(c3)OCO4)c3ccccc23)C(=O)N1	?	?	-10	?	-12%	21µM*
Cc1cc(OC(=O)c2ccco2)c2c3c(c(=O)oc2c1)CCCC3	-5%	12µM*	-25	?	?	10µM*

Compound activity (PubChem BioAssay)
